Results filed as inconclusive are left out. Active and inactive are the calls of the source. How the source made its calls: active means hit-call score of the fitted dose curve at least 0.9, where 1 is the maximum; inconclusive means response in the unintended direction; inactive means score below 0.9.

The record followed here is PubChem BioAssay (EPA / NIEHS).

Sequence of Glyceraldehyde-3-phosphate dehydrogenase (Homo sapiens) (P04406 whole entry, looked up): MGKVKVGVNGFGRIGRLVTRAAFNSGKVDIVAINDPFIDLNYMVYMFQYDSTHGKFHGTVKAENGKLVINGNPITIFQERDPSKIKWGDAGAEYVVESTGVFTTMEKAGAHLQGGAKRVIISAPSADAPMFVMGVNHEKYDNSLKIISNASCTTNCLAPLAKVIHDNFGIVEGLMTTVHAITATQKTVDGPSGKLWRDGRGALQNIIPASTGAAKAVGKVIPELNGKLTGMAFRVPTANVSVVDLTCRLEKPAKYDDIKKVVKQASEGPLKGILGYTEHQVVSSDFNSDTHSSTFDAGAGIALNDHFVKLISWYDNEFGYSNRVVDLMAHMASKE

Read-out in this assay: Glyceraldehyde-3-phosphate dehydrogenase (Homo sapiens) (UniProt P04406)
Briefly: CLD_GAPDH_24hr: CellzDirect (CLD) Gene Expression Assay for Baseline Control (Glyceraldehyde 3-phosphate dehydrogenase) at 24 hours (AID 2283692). As to the method:
CLD_24hr is a cell-based, multiplexed-readout assay that uses hepatocyte, a human liver primary cell, with measurements taken at 24 hours after chemical dosing in a 96-well plate.CLD_GAPDH_24hr is one of 16 assay component(s) measured or calculated from the CLD_24hr assay. It is designed to make measurements of mRNA induction, a form of inducible reporter, as detected with chemiluminescence signals by Quantitative Nuclease Protection Assay (qNPA) technology.Data from the assay component CLD_GAPDH_24hr was analyzed at the endpoint, CLD_GAPDH_24hr, in the positive analysis fitting direction relative to DMSO as the negative control and baseline of activity. Using a type of inducible reporter, gain-of-signal activity can be used to understand changes in the reporter gene as they relate to the gene GAPDH. Furthermore, this assay endpoint can be referred to as a secondary readout, because this assay has produced multiple assay endpoints where this one serves a background control function. To generalize the intended target to other relatable targets, this assay endpoint is annotated to the background measurement intended target family, where subfamily is baseline control.
Human hepatocyte cultures were treated daily for two consecutive days with fresh dosing solutions containing appropriate concentrations of the 320 ToxCast chemicals (chemical identities were blinded to CellzDirect and other ToxCast collaborators), vehicle control (0.2% DMSO), and positive control inducers as summarized in Table 1. Due to the large number of treatment groups and chemicals examined, the ToxCast chemicals were divided into two groups (spanning two independent cultures of hepatocytes from separate donor preparations (Hu778: ToxCast plates 1 and 2; Hu776: ToxCast plates 3 and 4). Each preparation of human hepatocyte cultures was treated with respective vehicle control, medium only control, set of six positive controls/reference chemicals for the five hepatic receptor pathways, and a subset of eight of the ToxCast chemicals (indoxacarb, pyrithiobac-sodium, norflurazon, cyhalofop-butyl, methomyl, thiram, acetochlor, and propiconazole). These replicate data, coupled with internal replicates designed within the blinded ToxCast chemical library, provided additional data to evaluate interindividual differences between hepatocyte preparations and their potential impact on chemical profiles.Cell morphology and integrity were evaluated using phase-contrast microscopy as an indicator of hepatocyte cell health (Tyson & Green, 1987). Cultures for each treatment group (i.e., media, vehicle [0.2% DMSO], positive control inducers [multiple concentrations], and the ToxCast chemicals [multiple concentrations]) were observed and cell morphology was assessed relative to vehicle control cultures at each harvest time point (0, 6, 24, or 48 h). […] Images were evaluated at the conclusion of the study to assess changes in cell integrity and account for the effects of chemical exposure on uncharacteristic changes in concentration-dependent gene expression profiles. The results from these determinations of apparent cytotoxicity were annotated (yes/no) alongside the corresponding qNPA data for reference.At the conclusion of each treatment period, hepatocyte cultures (96-well) were washed with 1 volume of HBSS, lysed by addition of 25 ul ArrayPlate lysis buffer (HTG, Tucson, AZ), and 70 ul/well of Denaturation Oil, denatured by incubation at 95C for 10 min, and frozen at approximately -70C until analysis by nuclease protection assay (qNPA) (Roberts et al., 2007). For qNPA analysis, cell lysates were thawed at 50C for approximately 30 min, qNPA probes were added, and samples were incubated at 95C for 10 min to begin the detection process by denaturing the target RNA, dissociating the duplexes and secondary structure hybridization. At the conclusion of the hybridization period, S1 nuclease reagent was added to each sample to digest all nonprotected nucleotides at 50C for 60-90 min. […]
On to `CCc1cccc(CC)c1N(COC)C(=O)CCl`, for which the outcome was inactive.

On to `CN(C)[C@@H]1C(=O)C(C(N)=O)=C(O)[C@@]2(O)C(=O)C3=C(O)c4c(O)cccc4[C@@](C)(O)[C@H]3[C@H](O)[C@@H]12`, for which the outcome was inactive.

Take `N#CSCSC#N`: the call was inactive.

For the compound `CCC(=NOC/C=C/Cl)C1=C(O)CC(C2CCOCC2)CC1=O` (centres undefined), the result was inactive. Take `CCOP(=S)(OCC)OC(Cl)C(Cl)(Cl)Cl` (centres undefined): the compound was called inactive. Then `CCCCOC(=O)c1ccccc1C(=O)O`, with “inactive”; and `CCCCOC(=O)[C@@H](C)Oc1ccc(Oc2ccc(C#N)cc2F)cc1`, with “inactive”; and `CC(C)N(C(=O)SCC(Cl)=C(Cl)Cl)C(C)C`, with “inactive”. Turning to `CCCOc1nn(C(=O)NS(=O)(=O)c2ccccc2C(=O)OC)c(=O)n1C`, the result was inactive.

Take `CNC(=O)ON=C(C)SC`: the compound was called inactive. As to `CC(C)=CC1C(C(=O)OCN2C(=O)C3=C(CCCC3)C2=O)C1(C)C` (centres undefined), the compound was classed as inactive. For `S=C1NCCN1`, the result was inactive.

Take `COc1cc(OC)nc(Sc2cccc(Cl)c2C(=O)O)n1`: the compound was called inactive. As for `CC[C@H](C)[C@H]1O[C@]2(C=C[C@@H]1C)C[C@@H]1C[C@@H](C/C=C(\C)[C@@H](O[C@H]3C[C@H](OC)[C@@H](O[C@H]4C[C@H](OC)[C@@H](NC)[C@H](C)O4)[C@H](C)O3)[C@@H](C)/C=C/C=C3\CO[C@@H]4[C@H](O)C(C)=C[C@@H](C(=O)O1)[C@]34O)O2`, the compound was called inactive. Then `CC1=NNC(=O)N(/N=C/c2cccnc2)C1`, with “inactive”; and `O=C(O)c1cc(Oc2ccc(C(F)(F)F)cc2Cl)ccc1[N+](=O)[O-]`, with “inactive”; and `CSc1nnc(C(C)(C)C)c(=O)n1N`, with “inactive”. For `CCOP(=O)(NC(C)C)Oc1ccc(SC)c(C)c1` (centres undefined) the value was “inactive”. Then `COP(=O)(NC(C)=O)SC` (centres undefined), with “inactive”. For the compound `O=c1ccc(=O)[nH][nH]1`, the call was inactive. As for `COc1ccc(C(=CC(=O)N2CCOCC2)c2ccc(Cl)cc2)cc1OC`, the result was inactive.

Consider `Nc1nc(N)nc(NC2CC2)n1`, for which the call was inactive.

In the case of `C#CCC1=C(C)C(OC(=O)C2C(C=C(C)C)C2(C)C)CC1=O` (centres undefined), the result was inactive.

Turning to `CCOP(=O)(OCC)Oc1cc(C)nc(C(C)C)n1`, the call was inactive. Turning to `CNC(=O)ON=C(SC)C(=O)N(C)C`, the compound was classed as inactive.

With `CCc1cnc(C2=NC(C)(C(C)C)C(=O)N2)c(C(=O)O)c1` (centres undefined), the call was inactive. Consider `CC(Oc1cccc(Cl)c1)C(=O)O` (centres undefined), for which the call was inactive.

Take `CN(C)NC(=O)CCC(=O)O`: the compound was called inactive.

Regarding `CCCOCC(=Nc1ccc(Cl)cc1C(F)(F)F)n1ccnc1`, the compound was called inactive.
